# Test results from the supplement of paper PMC10338343.
# ± gives the standard deviation.
# System: MILI (PIWIL2) piRISC loaded with L1MC piRNA (26 nt)
# Assay: pre-steady-state target cleavage rate (min^-1); guide: L1MC piRNA 5'p-UAACUAAAUACUAUGCAAGCUGUAGG; MIWI and MILI are mouse PIWI proteins and EfPiwi is from a freshwater sponge; tags in brackets are library labels; higher = faster piRNA-guided slicing of the target
# Settings: auxiliary factor: 500 nM mouse GTSF1
# Outline: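 A burst-and-steady-state fit was used to obtain the pre-steady-state cleavage rate. The input data were sequencing reads of uncleaved targets, normalised to depth and to weakly complementary targets, from a […] transcribed, DNA-blocked target RNA library mixed with 1 nM active affinity-purified piRISC holding one synthetic guide, with or without 500 nM GTSF1 partner protein, in HEPES–potassium acetate buffer at 33 °C for 0–8 or 0–960 min. Three trials were pooled and k3 was capped at 0.0001 min^-1.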
# 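Further: 1 nM active piRISC with 0.1 nM target library at 33 °C single turnover.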
row,Sequence,pre-steady-state target cleavage rate
1,UCCUCCUUGUGCUUGCAUAGUAUUUUCAAA,0.0192 ± 0.0073
2,UCCUGGAUCAGCAUGCAUAGUAUUUUCAAA,0.0716 ± 0.018
3,UCCUGGAUGUCGAACCAUUGUAUAUAGUUA,< 0.0001
4,UCCUGGAUGUCGAUGCAUAAUAUUUAGUUA,0.0556 ± 0.013
5,UCCUGGAUGUGCUAGCAUAGUAUUUAGAUA,0.0954 ± 0.023
6,UCCUGCUACAGCUUGCAUACUAUAUAGUUA,0.0515 ± 0.015
7,UCCUGGUACACCUUGCAUACUAUUUAGUUA,0.228 ± 0.072
8,UCCUGGAUGUGCUUGCAUAGUAUUUCAGUUA,0.0278 ± 0.01
9,UCCUGGAUGUCCUUGCUUAGAAUUUAGUUA,0.00442 ± 0.004
10,UCCUGGAUGUGCUUGCAUAGUAUUAAGAAA,0.00586 ± 0.0036
11,UCCUGGAUGUCGAUGCAGAGUAUUUAGUUA,0.00473 ± 0.0028
12,UCCUGGAUGUGGUUGCAUAGUAUUUAGAUA,0.0485 ± 0.021
13,UCCUGGAUGUCGAUGCAUAGUAUUUCAGUUA,0.108 ± 0.025
14,UCCUGGAUGUCGAAGCAUAGUAUUGUAGUUA,0.00801 ± 0.0041
15,UCCUGGAUGAGCUUGCAUAGUAUUAACAAA,0.00849 ± 0.0045
16,UCCUGGAUGAGCUUGCAUAGAAUUUAGUAA,0.0264 ± 0.011
17,UCCUGGAUGUCGAACGAUAGUAAUAAGUUA,< 0.0001

row,Sequence,pre-steady-state target cleavage rate
1,UCCUGGAUGUCGAAGCAUAGUAUAUUGUUA,0.00971 ± 0.0047
2,UCCUGGAUGUCCUUGCUAAGUAUUUAGUUA,0.00944 ± 0.0051
3,UCCUGGAUCAGCUUGCAUAGUAUUAUGAAA,0.0664 ± 0.016
4,UCCUGGAUGUCCAUGCAUAGUAUUUAGUAA,0.0373 ± 0.011
5,UCCUGGAUGUCGAUGCAUAGUAUUUAGGUA,0.0275 ± 0.011
6,UCCUCCUACAGCUUGCAUAGUUAAAUCAAA [g10:g26:cont:t1A],0.0191 ± 0.0072
7,UCCUGGAUGUCGAACCAUAGUUAAUAGUUA,< 0.0001
8,UCCUGGUACAGCUUGCUUAGUAUUUUGUUA,0.0736 ± 0.021
9,UCCUGGAUGAGCAUGCAUAGUAUUUACAAA,0.0679 ± 0.018
10,UCCUGGAUGAGCAAGCAUAGUAUUUACAAA,0.0174 ± 0.0067
11,UCCUGGAUGAGCUUGCAUAGUAAUAAGUUA,0.202 ± 0.045
12,UCCUGGAUCAGCUUGCAUAGUAUUUACUAA,0.0285 ± 0.011
13,UCCUGGUACACCUUGGAUAGUAUUUAGUUA,0.223 ± 0.069
14,UCCUGGAUGAGCUUGCAUAGUAAUUUGUUA,0.0508 ± 0.018
15,UCCUGGAUCUCCUUGCAUAGUAUUUUCAAA,0.0367 ± 0.0088
16,UCCUGGAUCUGCUUGCAUAGUAUUUACAAA,0.104 ± 0.022
17,UCCUGGAUCUGCUUGCAUAGUAUUUUCAAA,0.0366 ± 0.0094
